Assay results reported in PubChem BioAssay.
Inconclusive results are not listed. Activity calls are given as the source filed them.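 How the source made its calls, unless noted: active means growth inhibition above 25% in both replicates, a cutoff set 3 SD above the mean; inconclusive means above 25% in only one replicate; inactive means the rest.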

Columns and labels:
[1] = Her2 expression decrease, cell viability multiplex – SKBR3 breast tumor cells, AlphaScreen, ATP viability, primary screen (AID 461;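 active means Her2 level under about 52% in both replicate screens, with viability over 70% of control, limit read from the data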;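 on Her2 level: lower value means less Her2 protein in the cells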;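 on viability: percent of carrier control wells set as 100% viability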); settings: SKBR3 Her2 protein level, 18-24 h, measured here: SKBR3 viability, ATP luminescence, at 10 µM
[2] = molecular target: Receptor tyrosine-protein kinase erbB-2 (Homo sapiens) (UniProt P04626); assay: as above; settings: 18-24 h, at 10 µM, stronger effect = lower value
[3] = reduced viability of SK-BR-3 breast cancer cells – cell-based, 24 h, human, pilot screen (AID 572;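 active means viability at or below 10% of carrier control in both of two separate runs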;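 further: compound exposure lasted between 18 and 24 h rather than exactly 24 h; 100% = carrier-treated control wells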); settings: SK-BR-3 viability, CellTiter-Glo luminescence, at 10 µM, stronger effect = lower value
[4] = HUVEC growth inhibition – cell-based, human, primary screen (AID 575;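 active means viability at or below 30% in both replicate assays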;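 further: 100% = median of untreated cell wells with 0.1% DMSO on each plate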); settings: HUVEC proliferation, CellTiter-Glo luminescence, 72 h; at 10 µM; stronger effect = lower value
[5] = H69AR cell proliferation blockers – human, duplicate replicates, primary screen (AID 580;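 active means viability at or under a set limit in both replicates, limit being median viability minus 3 SD, cut at about 48% in these data, passing the limit was not always enough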;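 further: 100% = mean luminescence of untreated wells and 0% = no signal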); settings: H69AR lung tumor cells viability, ATP luminescence, 72 h; at 10 µM; stronger effect = lower value
[6] = MRP1 drug-resistance reversers in H69AR cells – cell-based, doxorubicin co-treatment, pilot screen (AID 601;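 active means viability loss from added drug above about 55%, and viability with drug at most 40%, in both replicates, limit read from the data, passing the limit was not always enough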); settings: CellTiter-Glo, 72 h, at 10 µM; for differential viability (reversal): stronger effect = higher value
[7] = yeast transport mutant growth inhibition pilot in 384-well plates, post-Golgi transport modulator project (AID 636; in the data active means inhibition above about 31%); settings: absorbance 615 nm, about 18 h, stronger effect = higher value
[8] = growth suppression of yeast trafficking mutant, preliminary HTS, modulators of trafficking downstream of Golgi apparatus project, 1536-format plate, OD 615 nm (AID 637; in the data active means inhibition above about 30%); settings: yeast transport mutant growth, absorbance 615 nm, 18 h; stronger effect = higher value
[9] = S. cerevisiae growth inhibition in permissive medium (OD615), pilot counter-assay for S. cerevisiae lifespan shortening project, permissive growth control (AID 705); settings: OD615, 24 h, at 10 µM, stronger effect = higher value
[10] = S. cerevisiae growth inhibition in restrictive medium, OD615, pilot screen, restrictive growth control, yeast lifespan reduction project (AID 706;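 active means growth inhibition above a set limit, 3 SD over mean compound inhibition, in both replicates, cut at about 43% in these data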;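 further: modified DeaD lifespan yeast strain shifted to restrictive glucose medium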); settings: OD615, 48 h, at 10 µM, stronger effect = higher value
[11] = doxorubicin toxicity protection in MRP-1 cells – H69AR cells, CellTiter-Glo, duplicate, MRP-1 activator project, pilot screen (AID 807;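 active means viability increase at or above a cutoff of the median across tested compounds plus 3 SD, cut at about 8.5% in these data, passing the limit was not always enough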;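 further: compound pretreatment 18-22 h then 72 h combined with doxorubicin; 0% = doxorubicin alone and 100% = vehicle without doxorubicin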); settings: H69AR viability with doxorubicin, CellTiter-Glo luminescence; at 10 µM; stronger effect = higher value
[12] = viability of HCT116 without oncogenic beta-catenin – human colon tumor cells, pilot screen (AID 823;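 active means cell viability at or below a set limit in both duplicate runs, the limit being the all-compound median minus 4 SD, cut at about 23% in these data, passing the limit was not always enough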;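 further: 0% = wells killed by 20 µM Hyamine and 100% = untreated DMSO cell wells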); settings: HCT116 beta-catenin knockout viability, CellTiter-Glo, 60 h; at 10 µM; stronger effect = lower value
[13] = viability of PTEN-null HCT116 cells – cell-based, HCT116 clonal line, CellTiter-Glo, pilot screen (AID 824;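 active means viability at or below 27.92% in each of two runs, the all-compound median minus 4 SD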;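 further: 0% = 20 µM Hyamine control and 100% = vehicle cell control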); settings: HCT116 PTEN-deleted viability, 60 h, at 10 µM, stronger effect = lower value
[14] = RAM pathway blockade in budding yeast – dse1pr::URA3 reporter, 5-FOA selection, pilot screen (AID 869;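 active means inhibition over a set limit, the all-compound mean plus 3 SD, in both replicate runs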;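 further: 0% = DMSO wells with no growth and 100% = 10 µM 1-NA-PP1 with full growth; RAM network block rescues cells from 5-FOA so hits raise OD615 growth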); settings: S. cerevisiae dse1pr::URA3 5-FOA growth, OD615, 2 d; at 10 µM; stronger effect = higher value; strain carries analog-sensitive mutant Cbk1 kinase
[15] = RAM signaling pathway blockade in yeast – S. cerevisiae, Pdr1DBD-CYC8 efflux-inhibited sensitized strain, primary screen (AID 1298;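 active means RAM network inhibition above 8.4% in each of two replicates, 3 SD over the compound average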;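 further: 0% = DMSO untreated cells without growth and 100% = 10 µM 1-NA-PP1 full growth; higher means more yeast growth rescued from 5-FOA killing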); settings: S. cerevisiae cbk1-as DSE1-URA3 strain, 5-FOA growth OD615, 2 d; at 50 µM; stronger effect = higher value
[16] = H69AR cells + 2 uM doxorubicin, measured here: viability with 2 uM doxorubicin, stronger effect = lower value
[17] = H69AR cells, compound alone cytotoxicity

Receptor tyrosine-protein kinase erbB-2 (Homo sapiens), sequence (P04626 whole entry, looked up): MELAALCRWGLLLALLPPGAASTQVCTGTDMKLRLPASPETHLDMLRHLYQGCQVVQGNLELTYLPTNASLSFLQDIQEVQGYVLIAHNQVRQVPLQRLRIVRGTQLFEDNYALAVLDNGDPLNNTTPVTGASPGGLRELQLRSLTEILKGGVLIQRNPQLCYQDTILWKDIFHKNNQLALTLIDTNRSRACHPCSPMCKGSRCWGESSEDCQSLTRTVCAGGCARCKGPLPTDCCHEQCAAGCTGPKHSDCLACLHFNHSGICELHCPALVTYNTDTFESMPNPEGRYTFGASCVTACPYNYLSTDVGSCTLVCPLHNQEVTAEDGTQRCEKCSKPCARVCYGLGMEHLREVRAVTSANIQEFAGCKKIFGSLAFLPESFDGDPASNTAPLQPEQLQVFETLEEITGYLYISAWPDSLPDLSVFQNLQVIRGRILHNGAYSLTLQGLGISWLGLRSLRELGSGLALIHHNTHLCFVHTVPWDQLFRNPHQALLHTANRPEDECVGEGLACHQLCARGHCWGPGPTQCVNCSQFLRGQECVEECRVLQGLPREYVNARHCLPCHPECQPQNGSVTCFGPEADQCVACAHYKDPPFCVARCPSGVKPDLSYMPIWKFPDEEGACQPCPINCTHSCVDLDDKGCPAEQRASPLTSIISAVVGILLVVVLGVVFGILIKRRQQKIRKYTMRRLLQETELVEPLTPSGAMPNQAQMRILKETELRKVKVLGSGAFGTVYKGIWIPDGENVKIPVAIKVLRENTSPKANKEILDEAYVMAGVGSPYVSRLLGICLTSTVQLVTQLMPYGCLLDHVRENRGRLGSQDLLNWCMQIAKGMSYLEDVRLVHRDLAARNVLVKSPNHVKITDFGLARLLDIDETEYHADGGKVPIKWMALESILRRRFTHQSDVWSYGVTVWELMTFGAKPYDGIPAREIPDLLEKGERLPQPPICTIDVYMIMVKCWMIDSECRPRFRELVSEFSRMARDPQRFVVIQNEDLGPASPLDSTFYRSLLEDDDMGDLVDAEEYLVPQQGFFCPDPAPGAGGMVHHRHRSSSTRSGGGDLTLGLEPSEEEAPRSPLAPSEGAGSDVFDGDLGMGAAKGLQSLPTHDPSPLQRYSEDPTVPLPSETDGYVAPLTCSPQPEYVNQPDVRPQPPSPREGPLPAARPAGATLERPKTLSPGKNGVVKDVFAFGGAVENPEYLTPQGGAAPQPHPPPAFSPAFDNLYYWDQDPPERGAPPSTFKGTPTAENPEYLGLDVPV

Row | Structure (SMILES) | viability [1] | Her2 level [2] | viability [3] | viability [4] | viability [5] | differential viability (reversal) ([6]; H69AR cells + 2 uM doxorubicin) | viability [6, 16] | viability [6, 17] | inhibition [7] | inhibition [8] | growth inhibition [9] | growth inhibition [10] | viability increase [11] | viability [12] | viability [13] | inhibition [14] | RAM network inhibition [15]
1 | CN1CCN(CCCNC(=O)Cn2ncc3c4ccccc4n(C)c3c2=O)CC1 | 84% | 129% (inactive) | 84% (inactive) | 82.7% (inactive) | 86% (inactive) | -8.1% (inactive) | 94.1% | 86% | 1.15% (inactive) | 10.8% (inactive) | -16.9% (inactive) | -28.7% (inactive) | -1.44% (inactive) | 92.9% (inactive) | 100% (inactive) | 3.37% (inactive) | 4.04% (inactive)
2 | O=C(NCCCN1CCOCC1)c1ccc(CS(=O)(=O)c2c(Cl)cccc2Cl)o1 | 90.5% | 102% (inactive) | 90.5% (inactive) | 88.8% (inactive) | 92.3% (inactive) | -2.01% (inactive) | 94.3% | 92.3% | -0.67% (inactive) | -0.5% (inactive) | -11.8% (inactive) | -17.8% (inactive) | -1.26% (inactive) | 101% (inactive) | 92.3% (inactive) | 1.61% (inactive) | 5% (inactive)
3 | COc1ccc(OC)c(NC(=O)c2nnn(Cc3ccc(Br)cc3F)c2N)c1 | 80% | 88% (inactive) | 80% (inactive) | 40.9% (inactive) | 75.7% (inactive) | 16.7% (inactive) | 58.9% | 75.7% | 1.07% (inactive) | -0.49% (inactive) | -0.51% (inactive) | -7.43% (inactive) | 0.57% (inactive) | 69.5% (inactive) | 66.1% (inactive) | 1.21% (inactive) | 4.25% (inactive)
4 | COC(=O)CN1C(=O)C(O)(CC(=O)c2ccc(C)cc2)c2cc(Br)ccc21 (stereo not drawn) | 102% | 96.5% (inactive) | 102% (inactive) | 88.2% (inactive) | 81.6% (inactive) | -11.8% (inactive) | 93.3% | 81.6% | -0.27% (inactive) | -1.5% (inactive) | -15.5% (inactive) | 2.94% (inactive) | -0.78% (inactive) | 91% (inactive) | 92.5% (inactive) | 1.67% (inactive) | 2.87% (inactive)
5 | CCCCc1ccc(NC(=O)C2CCCO2)cc1 (stereo not drawn) | 92% | 122% (inactive) | 92% (inactive) | 93.5% (inactive) | 103% (inactive) | 20.8% (inactive) | 82.2% | 103% | -4.87% (inactive) | -5.33% (inactive) | 2.46% (inactive) | 2.07% (inactive) | 2.53% (inactive) | 100% (inactive) | 94.5% (inactive) | 1.05% (inactive) | 3.17% (inactive)
6 | CCOCCCNC(=O)c1ccc2c(c1)N(Cc1ccccc1)C(=O)CS2=O (stereo not drawn) | 104% | 103% (inactive) | 104% (inactive) | 103% (inactive) | 106% (inactive) | 10.2% (inactive) | 96.1% | 106% | 0.13% (inactive) | -10.7% (inactive) | -5.99% (inactive) | 6.05% (inactive) | -0.16% (inactive) | 102% (inactive) | 93.1% (inactive) | 1.42% (inactive) | -0.72% (inactive)
7 | CCN1CCN(c2nc3c(c(=O)[nH]c(=O)n3C)n2CCSc2nc3ccccc3s2)CC1 | 95.5% | 95% (inactive) | 95.5% (inactive) | 115% (inactive) | 88.6% (inactive) | -8.44% (inactive) | 97.1% | 88.6% | -1.73% (inactive) | 4% (inactive) | 1.81% (inactive) | -6% (inactive) | -1.2% (inactive) | 96.9% (inactive) | 91.4% (inactive) | 0.9% (inactive) | -0.84% (inactive)
8 | O=C(Nc1cccc(F)c1)C1C2C=CC3(CN(CCCN4CCOCC4)C(=O)C13)O2 (stereo not drawn) | 96% | 104% (inactive) | 96% (inactive) | 89.4% (inactive) | 103% (inactive) | 20.3% (inactive) | 83.1% | 103% | -2.27% (inactive) | -3.11% (inactive) | 1.12% (inactive) | 1.81% (inactive) | 0.8% (inactive) | 106% (inactive) | 106% (inactive) | 0.595% (inactive) | 2.03% (inactive)
9 | CCOc1cc(C2CC(=O)N3CN(C4CCCCC4)CSC3=C2C#N)ccc1O (stereo not drawn) | 85% | 108% (inactive) | 85% (inactive) | 113% (inactive) | 87.3% (inactive) | -13.7% (inactive) | 101% | 87.3% | 1.92% (inactive) | 2% (inactive) | 41.6% (active) | 76% (active) | -4.1% (inactive) | 105% (inactive) | 95.1% (inactive) | 0.17% (inactive) | 2.85% (inactive)
10 | COc1cc(NC(=O)CN(c2cc(C)cc(C)c2)S(=O)(=O)c2c(C)noc2C)cc(OC)c1 | 88.5% | 108% (inactive) | 88.5% (inactive) | 80.8% (inactive) | 83.8% (inactive) | -0.43% (inactive) | 84.3% | 83.8% | 0.9% (inactive) | -5% (inactive) | -14.8% (inactive) | -18.5% (inactive) | -4.92% (inactive) | 92.3% (inactive) | 87.5% (inactive) | 2.82% (inactive) | 4.61% (inactive)
11 | Cc1onc(-c2ccccc2Cl)c1C(=O)N1CCc2ccccc21 | 87.5% | 78.5% (inactive) | 87.5% (inactive) | 80.9% (inactive) | 79% (inactive) | -9.1% (inactive) | 88.1% | 79% | -1.82% (inactive) | -5.5% (inactive) | -1.1% (inactive) | -8.1% (inactive) | -3.41% (inactive) | 82.8% (inactive) | 87.1% (inactive) | 2.23% (inactive) | 7.99% (inactive)
12 | COc1ccc(OCCSc2nc3ccccc3n2CC(=O)O)cc1 | 92.5% | 108% (inactive) | 92.5% (inactive) | 85.4% (inactive) | 97.8% (inactive) | 2.5% (inactive) | 95.3% | 97.8% | -3.21% (inactive) | -2% (inactive) | -2.19% (inactive) | -5.21% (inactive) | -0.98% (inactive) | 99.6% (inactive) | 94.8% (inactive) | 0.61% (inactive) | 4.44% (inactive)
13 | CCOC(=O)CSc1nnc(Cn2c(=O)sc3ccccc32)n1C | 96% | 94% (inactive) | 96% (inactive) | 87% (inactive) | 96.7% (inactive) | 11.1% (inactive) | 85.5% | 96.7% | 3.33% (inactive) | -2.5% (inactive) | 1.56% (inactive) | 7.89% (inactive) | 1.76% (inactive) | 107% (inactive) | 106% (inactive) | 0.27% (inactive) | 3.51% (inactive)
14 | C(=N\c1c(-c2ccccc2)nc2n1CCS2)/c1ccccc1 | 102% | 104% (inactive) | 102% (inactive) | 85.9% (inactive) | 100% (inactive) | 10.5% (inactive) | 89.5% | 100% | -1.69% (inactive) | -6% (inactive) | 1.59% (inactive) | 40.4% (inactive) | -4.2% (inactive) | 84.8% (inactive) | 90.2% (inactive) | 0.675% (inactive) | 6.86% (inactive)
15 | Cc1ccc(-c2cc(C(=O)Nc3cc(C)on3)c3ccccc3n2)c(C)c1 | 77.5% | 99.5% (inactive) | 77.5% (inactive) | 96% (inactive) | 84.7% (inactive) | -5.17% (inactive) | 89.9% | 84.7% | -4.67% (inactive) | 3.67% (inactive) | -8.89% (inactive) | -8.38% (inactive) | -0.76% (inactive) | 87.4% (inactive) | 82.4% (inactive) | 1.68% (inactive) | 7.01% (inactive)
16 | COc1ccc(N2CCN(C(c3ccccc3)c3sc4nc(C)nn4c3O)CC2)cc1 (stereo not drawn) | 91.5% | 101% (inactive) | 91.5% (inactive) | 82.2% (inactive) | 90% (inactive) | -8.41% (inactive) | 98.4% | 90% | -4.93% (inactive) | -2.17% (inactive) | 1.81% (inactive) | -0.505% (inactive) | -1.28% (inactive) | 96.8% (inactive) | 97.3% (inactive) | 2.81% (inactive) | -0.02% (inactive)
17 | CCn1cc(C2=NOC(C(=O)Nc3c(C)nn(Cc4ccc(F)cc4)c3C)C2)c(C)n1 (stereo not drawn) | 76.5% | 86.5% (inactive) | 76.5% (inactive) | 86.2% (inactive) | 88.2% (inactive) | 1.12% (inactive) | 87.1% | 88.2% | -1.41% (inactive) | 1.67% (inactive) | -11.1% (inactive) | 2.07% (inactive) | 1.43% (inactive) | 95.2% (inactive) | 103% (inactive) | 1.9% (inactive) | 1.61% (inactive)
18 | CCOC(=O)N1CCN(Cc2nc3c(c(=O)n(C)c(=O)n3C)n2Cc2ccccc2)CC1 | 104% | 106% (inactive) | 104% (inactive) | 96.3% (inactive) | 89.1% (inactive) | 10.5% (inactive) | 78.7% | 89.1% | -2.13% (inactive) | 2.62% (inactive) | -8.18% (inactive) | -4.35% (inactive) | -4.1% (inactive) | 97.3% (inactive) | 98% (inactive) | 0.61% (inactive) | 4.53% (inactive)
19 | CCOC(=O)CN1CC23C=CC(O2)C(C(=O)Nc2ccc(C(C)=O)cc2)C3C1=O (stereo not drawn) | 87% | 101% (inactive) | 87% (inactive) | 101% (inactive) | 96.4% (inactive) | 2.38% (inactive) | 94% | 96.4% | -1.07% (inactive) | 2.67% (inactive) | -5.7% (inactive) | 2.56% (inactive) | -1.78% (inactive) | 102% (inactive) | 94.2% (inactive) | 1.26% (inactive) | 1.41% (inactive)
